# Reference: PubChem BioAssay (Tox21)
# Several values for one entry are separate records, joined by “and”; a condition that tells them apart may be missing. Equal values may be shown once. Inconclusive results are not listed. Entries that show only a call come without a potency. Some compounds were tested as several samples or in several runs, with calls that do not always agree. Activity calls are given as the source filed them. Unless noted, calls follow the shape of the dose curve; as a rule, active = well fitted cell-killing curve with a large enough effect in the repeat runs; inconclusive = weak or mixed curves; inactive = no such curve, though single readings can be large or run the other way.
# Tested on: not listed separately
# Assay: qHTS assay to identify small molecule agonists of the peroxisome proliferator-activated receptor delta (PPARd) signaling pathway - cell viability counter screen (AID 743211); also: nearly all actives have a fitted effect of over 55% in size
# Details: PPARd-bla HEK293H viability, CellTiter-Glo luminescence, 17 h; series mostly up to 62.6 µM; activity change, negative = cytotoxicity: at the top concentration
# Method in brief: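 Counter screen for cytotoxicity run in parallel with the PPARd reporter screen. Beta-lactamase reporter HEK293H cells exposed to compounds 17 h; ATP-based CellTiter-Glo luminescence quantified viability.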
SMILES,Potency,"activity change, negative = cytotoxicity"
COCCOCCOCCO,inactive,–
c1ccc2c(c1)ccc1ncccc12,–,-4.55% (inactive)
CCCCCCCCCCCCO,inactive,–
c1ccc2cc3ccccc3cc2c1,inactive,–
Cc1ccc(S(=O)(=O)NCl)cc1,inactive,–
Cc1ccc(N)c([N+](=O)[O-])c1,inactive,–
CC(C)(Oc1ccc(Cl)cc1)C(=O)O,inactive,–
CC/C=C\C/C=C\C/C=C\CCCCCCCC(=O)O,–,26.8% (inactive)
C1COCCN1,inactive,–
CN(C)/N=N/c1nc[nH]c1C(N)=O,inactive,–
CCCCCCOCCOCCO,inactive,–
COC(=O)c1ccc(C)cc1,inactive,–
NCCOCCO,inactive,–
C[C@]12C=CC(=O)C=C1CC[C@H]1[C@@H]3C[C@@H](O)[C@](O)(C(=O)CO)[C@@]3(C)C[C@H](O)[C@@]12F,inactive,–
O=S1(=O)CCCO1,inactive,–
CC(=O)Nc1ccc2c(c1)Cc1cc(NC(C)=O)ccc1-2,inactive,–
COc1ccc(C(=O)c2ccccc2O)c(O)c1,–,12.5% (inactive)
Nc1ccc(O)c(N)c1,inactive,–
NC[C@H](O)c1ccc(O)c(O)c1,inactive,–
OC[C@@H](O)[C@@H](O[C@@H]1O[C@H](CO)[C@H](O)[C@H](O)[C@H]1O)[C@H](O)[C@@H](O)CO,inactive,–
Cc1ccc([N+](=O)[O-])c(C)c1,inactive,–
Clc1ccc(Sc2cc(Cl)c(Cl)cc2Cl)cc1,–,-0.982% (inactive)
Nc1cc(Cl)c(N)c(Cl)c1,inactive,–
O=C(O)CCCC(=O)O,inactive,–
c1ccc2c(c1)ccc1cc3c(ccc4ccccc43)cc12,inactive,–
COC(=O)C(C)Oc1ccc(Oc2ncc(C(F)(F)F)cc2Cl)cc1 (configuration not stated),inactive,–
C=CC(=O)OCCCC,inactive,–
CCC(=O)O[C@H]1[C@H](O[C@@H]2[C@@H](C)[C@H](O[C@H]3C[C@@](C)(OC)[C@@H](O)[C@H](C)O3)[C@@H](C)C(=O)O[C@H](CC)[C@@](C)(O)[C@H](O)[C@@H](C)C(=O)[C@H](C)C[C@@]2(C)O)O[C@H](C)C[C@@H]1N(C)C,–,-12.7% (inactive)

# Molecular target: Peroxisome proliferator-activated receptor delta (Homo sapiens) (UniProt Q03181)
# Sequence (Q03181 whole entry, looked up): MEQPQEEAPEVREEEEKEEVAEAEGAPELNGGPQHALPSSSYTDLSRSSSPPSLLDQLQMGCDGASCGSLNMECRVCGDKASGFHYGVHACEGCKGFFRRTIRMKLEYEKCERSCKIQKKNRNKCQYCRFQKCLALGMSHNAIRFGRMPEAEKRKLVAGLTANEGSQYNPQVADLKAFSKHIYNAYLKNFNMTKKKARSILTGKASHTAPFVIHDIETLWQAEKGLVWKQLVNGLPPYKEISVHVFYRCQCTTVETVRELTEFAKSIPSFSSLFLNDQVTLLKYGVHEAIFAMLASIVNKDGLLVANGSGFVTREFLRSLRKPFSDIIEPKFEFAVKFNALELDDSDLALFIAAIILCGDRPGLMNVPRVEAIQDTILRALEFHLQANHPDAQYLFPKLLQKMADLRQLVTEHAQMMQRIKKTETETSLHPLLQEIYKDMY
# Assay: qHTS assay to identify small molecule agonists of the peroxisome proliferator-activated receptor delta (PPARd) signaling pathway (AID 743212; calls by dose curve)
# Details: HEK293H PPARd-UAS-bla, beta-lactamase FRET ratio, 17 h; series mostly up to 62.6 µM; activation: at the top concentration
# Method in brief: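 GeneBLAzer PPARd UAS-bla HEK293H cells (beta-lactamase reporter under UAS control), plated and rested 5 h at 37 C, then exposed to compounds in DMSO at 37 C; LiveBLAzer B/G FRET substrate added, 2 h room temperature, fluorescence read.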
SMILES,activation,outcome
COCCOCCOCCO,-0.141% [at 81.1 µM] (inactive),–
Cc1ccc(C(C)(C)C)cc1,–,inactive
CCCCCCCCCCCCO,–,inactive
c1ccc2cc3ccccc3cc2c1,–,inactive
CCO[Si](CCCNC(N)=O)(OCC)OCC,–,inactive
Cc1ccc(S(=O)(=O)NCl)cc1,–,inactive
CCC/C=C/C=O,–,inactive
Cc1ccc(N)c([N+](=O)[O-])c1,1.21% (inactive),–
CC(C)(Oc1ccc(Cl)cc1)C(=O)O,–,inactive
CC/C=C\C/C=C\C/C=C\CCCCCCCC(=O)O,3.08% (inactive),–
C1COCCN1,–,inactive
Brc1nc2ccccc2s1,–,inactive
CN(C)/N=N/c1nc[nH]c1C(N)=O,–,inactive
Cc1ccc(C)c(O)c1,–,inactive
COC(=O)c1ccc(C)cc1,–,inactive
NCCOCCO,–,inactive
C[C@]12C=CC(=O)C=C1CC[C@H]1[C@@H]3C[C@@H](O)[C@](O)(C(=O)CO)[C@@]3(C)C[C@H](O)[C@@]12F,–,inactive
O=S1(=O)CCCO1,–,inactive
CC(=O)Nc1ccc2c(c1)Cc1cc(NC(C)=O)ccc1-2,–,inactive
COc1ccc(C(=O)c2ccccc2O)c(O)c1,–,inactive
CCCCCCC(C)O (configuration not stated),–,inactive
CC1(C)C(C=C(Cl)Cl)C1C(=O)OCc1cccc(Oc2ccccc2)c1 (configuration not stated),–,inactive
c1ccc2ncccc2c1,–,inactive
C=C[C@@]1(C)CC(=O)[C@]2(O)[C@@]3(C)[C@@H](O)CCC(C)(C)[C@@H]3[C@H](O)[C@H](OC(C)=O)[C@@]2(C)O1,-2.72% (inactive),–
Cc1ccc([N+](=O)[O-])c(C)c1,–,inactive
Nc1cc(Cl)c(N)c(Cl)c1,–,inactive
O=C(O)CCCC(=O)O,–,inactive
c1ccc2c(c1)ccc1cc3c(ccc4ccccc43)cc12,-1.32% (inactive),–
COC(=O)C(C)Oc1ccc(Oc2ncc(C(F)(F)F)cc2Cl)cc1 (configuration not stated),–,inactive
C=CC(=O)OCCCC,–,inactive

# Tested on: not listed separately
# Assay: qHTS assay to identify small molecule antagonists of the peroxisome proliferator-activated receptor delta (PPARd) signaling pathway - cell viability counter screen (AID 743213); also: nearly all actives have a fitted effect of over 50% in size; also: potency is read from the fitted curve at half-maximal effect
# Details: PPARd-bla HEK293H viability, CellTiter-Glo luminescence, 17 h; series mostly up to 62 µM; viability change, negative = cytotoxic: at the top concentration
# Method in brief: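 HEK293H PPARd UAS-bla cells, 5 h pre-incubation, compound + L165041 300 nM final, 17 h 37 C; B/G FRET substrate 2 h RT; then CellTiter-Glo 30 min RT, luminescence.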
SMILES,Potency,"viability change, negative = cytotoxic"
COCCOCCOCCO,inactive,–
c1ccc2c(c1)ccc1ncccc12,–,-3.89% (inactive)
Cc1ccc(C(C)(C)C)cc1,inactive,–
CCCCCCCCCCCCO,inactive,–
c1ccc2cc3ccccc3cc2c1,inactive,–
CCO[Si](CCCNC(N)=O)(OCC)OCC,inactive,–
Cc1ccc(S(=O)(=O)NCl)cc1,–,16% [at 80.4 µM] (inactive)
CCC/C=C/C=O,inactive,–
Cc1ccc(N)c([N+](=O)[O-])c1,–,10.8% (inactive)
CC(C)(Oc1ccc(Cl)cc1)C(=O)O,inactive,–
CC/C=C\C/C=C\C/C=C\CCCCCCCC(=O)O,inactive and 34.7 µM (active),–
CNC[C@H](O)c1ccc(O)c(O)c1,inactive,–
C1COCCN1,inactive,–
Brc1nc2ccccc2s1,inactive,–
CN(C)/N=N/c1nc[nH]c1C(N)=O,inactive,–
Cc1ccc(C)c(O)c1,inactive,–
CCCCCCOCCOCCO,inactive,–
COC(=O)c1ccc(C)cc1,inactive,–
COc1cc([C@H]2Oc3cc([C@H]4Oc5cc(O)cc(O)c5C(=O)[C@@H]4O)ccc3O[C@@H]2CO)ccc1O,inactive,–
NCCOCCO,inactive,–

SMILES,Potency,"viability change, negative = cytotoxic"
C[C@]12C=CC(=O)C=C1CC[C@H]1[C@@H]3C[C@@H](O)[C@](O)(C(=O)CO)[C@@]3(C)C[C@H](O)[C@@]12F,inactive,–
O=S1(=O)CCCO1,inactive,–
CC(=O)Nc1ccc2c(c1)Cc1cc(NC(C)=O)ccc1-2,inactive,–
COc1ccc(C(=O)c2ccccc2O)c(O)c1,–,-27.4% (inactive)
CCCCCCC(C)O (configuration not stated),inactive,–
CC1(C)C(C=C(Cl)Cl)C1C(=O)OCc1cccc(Oc2ccccc2)c1 (configuration not stated),inactive,–
Nc1ccc(O)c(N)c1,–,-0.138% (inactive)
c1ccc2ncccc2c1,–,-2.62% (inactive)
NC[C@H](O)c1ccc(O)c(O)c1,–,-6.56% (inactive)
OC[C@@H](O)[C@@H](O[C@@H]1O[C@H](CO)[C@H](O)[C@H](O)[C@H]1O)[C@H](O)[C@@H](O)CO,inactive,–
C=C[C@@]1(C)CC(=O)[C@]2(O)[C@@]3(C)[C@@H](O)CCC(C)(C)[C@@H]3[C@H](O)[C@H](OC(C)=O)[C@@]2(C)O1,9.77 µM (active),–
Cc1ccc([N+](=O)[O-])c(C)c1,inactive,–
Clc1ccc(Sc2cc(Cl)c(Cl)cc2Cl)cc1,–,16.8% (inactive)
Nc1cc(Cl)c(N)c(Cl)c1,inactive,–
O=C(O)CCCC(=O)O,inactive,–
c1ccc2c(c1)ccc1cc3c(ccc4ccccc43)cc12,–,4.18% (inactive)
COC(=O)C(C)Oc1ccc(Oc2ncc(C(F)(F)F)cc2Cl)cc1 (configuration not stated),inactive,–
C=CC(=O)OCCCC,inactive,–
CCC(=O)O[C@H]1[C@H](O[C@@H]2[C@@H](C)[C@H](O[C@H]3C[C@@](C)(OC)[C@@H](O)[C@H](C)O3)[C@@H](C)C(=O)O[C@H](CC)[C@@](C)(O)[C@H](O)[C@@H](C)C(=O)[C@H](C)C[C@@]2(C)O)O[C@H](C)C[C@@H]1N(C)C,23 µM (active) and inactive,–
